# A number with no mark means an inactive call. For part of these data: Measured potencies and affinities stand elsewhere. The source made the active and inactive calls. Unless noted, the rule behind the calls is not given here.
# How the values were obtained:
# [1] = antimalarial activity against Dd2 strain (AID 2302;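 active = growth inhibition above 50% at the single 2 µM test dose, taken to imply half-maximal potency below 2 µM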;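 note: 0% = DMSO untreated growth and 100% = chloroquine plus artemisinin killed control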); conditions: P. falciparum Dd2 in RBCs, LDH growth readout, 72 h; at 2 µM; stronger effect = higher value
# [2] = HepG2 cytotoxicity, primary screen, cytotoxicity control for P. falciparum antimalarial project, cell-based, ATP luminescence (AID 2303;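 active = inhibition above 50%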;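 note: 0% = DMSO wells and 100% = digitonin-killed cells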); conditions: HepG2 viability, 24-48 h, at 10 µM, stronger effect = higher value
# [3] = target: L-lactate dehydrogenase (Plasmodium falciparum (isolate CDC / Honduras)) (UniProt Q27743); assay: PfLDH activity inhibition – cell lysate, 3D7 strain, counter-screen for P. falciparum growth inhibition project (AID 2304);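 note: 0% = vehicle and 100% = reference inhibitor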; conditions: P. falciparum 3D7 crude extract, LDH APAD/NBT absorbance; at 2 µM; stronger effect = higher value
# [4] = inhibition of 3D7 malaria parasite growth – strain 3D7 (AID 2306);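 note: 0% = DMSO wells and 100% = chloroquine plus artemisinin control wells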; conditions: P. falciparum 3D7 erythrocytic growth, LDH absorbance, 72 h; at 2 µM; stronger effect = higher value
# [5] = target: Calcium-dependent protein kinase 1 (Plasmodium falciparum (isolate 3D7)) (UniProt P62344); assay: PfCDPK1 kinase inhibitors, biochemical, TCAMS library (AID 1159585; cut-off not given, nearly all actives have IC50 up to about 0.98 µM;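 note: inhibitors leave more ATP so luminescence rises with inhibition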); conditions: recombinant PfCDPK1, Kinase-Glo ATP depletion luminescence
# [6] = target: Plasmodium falciparum protein kinase 6 (PK6, PF3D7_1337100) (UniProt Q8IDW1); assay: PfPK6 kinase inhibitors, biochemical, TCAMS library (AID 1159586); conditions: recombinant PfPK6, Kinase-Glo ATP depletion luminescence
# [7] = target: Protein kinase 7 (PK7), Plasmodium falciparum 3D7 (PF3D7_0213400) (UniProt Q7YTF7); assay: inhibition of Plasmodium PK7 catalytic activity – biochemical, TCAMS antimalarial set, Kinase-Glo luminescence (AID 1159587); conditions: recombinant PfPK7, Kinase-Glo ATP depletion luminescence
# [8] = target: Calcium-dependent protein kinase 4 (Plasmodium falciparum (isolate 3D7)) (UniProt Q8IBS5); assay: PfCDPK4 kinase inhibitors, biochemical, TCAMS library (AID 1159588; cut-off not given, nearly all actives have IC50 up to about 0.91 µM); conditions: recombinant PfCDPK4, Kinase-Glo ATP depletion luminescence
# Calcium-dependent protein kinase 4 (Plasmodium falciparum (isolate 3D7)), sequence (Q8IBS5 whole entry, looked up): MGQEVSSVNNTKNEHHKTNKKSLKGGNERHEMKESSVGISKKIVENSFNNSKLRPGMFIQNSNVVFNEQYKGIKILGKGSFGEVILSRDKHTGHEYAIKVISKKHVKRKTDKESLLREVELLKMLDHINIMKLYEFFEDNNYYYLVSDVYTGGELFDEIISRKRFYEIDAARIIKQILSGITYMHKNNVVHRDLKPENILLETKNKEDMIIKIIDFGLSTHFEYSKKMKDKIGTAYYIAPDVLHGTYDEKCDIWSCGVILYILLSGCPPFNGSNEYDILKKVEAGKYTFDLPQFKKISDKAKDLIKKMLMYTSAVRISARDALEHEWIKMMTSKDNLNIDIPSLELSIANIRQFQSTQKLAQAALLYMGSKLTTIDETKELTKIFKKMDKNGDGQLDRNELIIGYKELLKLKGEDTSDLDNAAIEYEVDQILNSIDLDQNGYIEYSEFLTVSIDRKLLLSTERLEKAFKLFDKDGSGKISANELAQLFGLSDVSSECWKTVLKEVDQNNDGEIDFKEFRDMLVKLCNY
# Protein kinase 7 (PK7), Plasmodium falciparum 3D7 (PF3D7_0213400), sequence (Q7YTF7 1-343): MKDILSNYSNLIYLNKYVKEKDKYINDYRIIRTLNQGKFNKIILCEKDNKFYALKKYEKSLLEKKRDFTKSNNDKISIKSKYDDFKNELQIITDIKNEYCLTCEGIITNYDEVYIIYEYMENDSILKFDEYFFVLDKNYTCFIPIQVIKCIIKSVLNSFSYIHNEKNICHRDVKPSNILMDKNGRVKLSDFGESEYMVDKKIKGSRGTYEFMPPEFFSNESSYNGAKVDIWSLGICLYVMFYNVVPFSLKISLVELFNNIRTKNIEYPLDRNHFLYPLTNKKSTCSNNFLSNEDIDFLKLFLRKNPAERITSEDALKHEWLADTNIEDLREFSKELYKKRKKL
# Calcium-dependent protein kinase 1 (Plasmodium falciparum (isolate 3D7)), sequence (P62344 whole entry, looked up): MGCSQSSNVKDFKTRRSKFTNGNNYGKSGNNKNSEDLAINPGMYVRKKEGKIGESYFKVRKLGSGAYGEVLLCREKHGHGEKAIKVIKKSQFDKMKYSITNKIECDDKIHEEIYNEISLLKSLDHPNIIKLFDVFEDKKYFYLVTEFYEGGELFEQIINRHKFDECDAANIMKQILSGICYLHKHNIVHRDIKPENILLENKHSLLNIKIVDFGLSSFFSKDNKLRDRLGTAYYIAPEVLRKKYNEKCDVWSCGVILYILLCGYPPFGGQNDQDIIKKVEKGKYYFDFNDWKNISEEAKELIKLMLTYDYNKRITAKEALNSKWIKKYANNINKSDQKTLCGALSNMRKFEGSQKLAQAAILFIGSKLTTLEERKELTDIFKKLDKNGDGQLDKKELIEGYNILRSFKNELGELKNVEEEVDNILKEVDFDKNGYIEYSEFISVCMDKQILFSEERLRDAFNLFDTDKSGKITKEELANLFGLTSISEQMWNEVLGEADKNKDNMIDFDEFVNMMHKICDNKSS
# L-lactate dehydrogenase (Plasmodium falciparum (isolate CDC / Honduras)), sequence (Q27743 whole entry, looked up): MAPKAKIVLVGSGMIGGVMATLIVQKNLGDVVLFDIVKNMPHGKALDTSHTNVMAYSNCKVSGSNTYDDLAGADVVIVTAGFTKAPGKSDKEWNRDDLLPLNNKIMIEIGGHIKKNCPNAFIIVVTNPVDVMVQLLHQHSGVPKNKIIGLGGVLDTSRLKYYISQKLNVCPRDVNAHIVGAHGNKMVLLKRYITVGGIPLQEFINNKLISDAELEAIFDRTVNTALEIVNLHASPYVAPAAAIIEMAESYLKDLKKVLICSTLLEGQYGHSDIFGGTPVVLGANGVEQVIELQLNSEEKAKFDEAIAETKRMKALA
# Plasmodium falciparum protein kinase 6 (PK6, PF3D7_1337100), sequence (Q8IDW1 1-305): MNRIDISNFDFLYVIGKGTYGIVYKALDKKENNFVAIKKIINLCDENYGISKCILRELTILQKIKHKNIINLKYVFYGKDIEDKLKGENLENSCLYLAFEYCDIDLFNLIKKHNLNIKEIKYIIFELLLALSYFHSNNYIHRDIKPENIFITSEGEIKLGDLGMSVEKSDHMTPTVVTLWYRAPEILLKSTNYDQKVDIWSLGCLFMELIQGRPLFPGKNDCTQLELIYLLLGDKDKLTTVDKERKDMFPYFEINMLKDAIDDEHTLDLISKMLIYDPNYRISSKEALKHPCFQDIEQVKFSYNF
SMILES,growth inhibition [1],inhibition [2],inhibition [3],growth inhibition [4],outcome [5],outcome [6],outcome [7],outcome [8]
COc1ccc(CCCN2C(=O)C(c3ccccc3)(c3ccccc3)N=C2N)cc1,76% (active),21%,5%,94% (active),inactive,inactive,inactive,inactive
CC(C)Cn1c(Sc2ccc(C#N)c([N+](=O)[O-])c2)nnc1-c1cccc(Cl)c1,95% (active),24%,5%,98% (active),inactive,inactive,inactive,inactive
Cc1ccc(CNC(=O)c2cc3c(=O)n4cccc(C)c4nc3n(CCN3CCOCC3)c2=N)cc1,21%,31%,-6%,97% (active),inactive,inactive,inactive,inactive
Fc1cccc(C=NNc2ccnc3cc(Cl)ccc23)c1,91% (active),6%,-7%,99% (active),inactive,inactive,inactive,inactive
N#CCSc1nnc(-c2ccccc2)c2ccccc12,73% (active),5%,-1%,84% (active),inactive,inactive,inactive,inactive
COCCNCc1cccc(-c2cccc(CNC3CCN(Cc4ccccc4)CC3)c2)c1,99% (active),28%,-4%,101% (active),inactive,inactive,inactive,inactive
Cc1ccccc1C1CCN(C2CCC(NC(=O)/C=C/c3ccc(OC(F)(F)F)cc3)CC2)CC1 (configuration not stated),67% (active),96% (active),-5%,100% (active),inactive,inactive,inactive,inactive
Cc1cc2ncc(C(N)=O)c(Nc3ccc(N4CCOCC4)cc3)c2cc1S(C)(=O)=O,96% (active),-10%,-5%,100% (active),inactive,inactive,inactive,inactive
CN(C)c1cc(NC(=O)Nc2ccc(SC(F)(F)F)cc2)c2ccccc2n1,100% (active),22%,-4%,100% (active),inactive,inactive,inactive,inactive
O=C(Nc1cccc(CN2CCN(C(=O)c3cccc(Cl)c3)CC2)c1)c1cccs1,94% (active),17%,-6%,94% (active),inactive,inactive,inactive,inactive
CCn1c2ccccc2c2cc(C=NNc3cc(C)nc4ccccc34)ccc21,97% (active),19%,-2%,102% (active),inactive,inactive,inactive,inactive
O=C(/C=C/c1ccc(C(F)(F)F)cc1)NCCCCCN1CCC(c2c[nH]c3ccccc23)CC1,22%,96% (active),1%,101% (active),inactive,inactive,inactive,inactive
COc1ccc(CNCCc2cccs2)cc1-c1ccc(OC)c(S(=O)(=O)NCCN2CCCC2)c1,19%,16%,1%,96% (active),inactive,inactive,inactive,inactive
C=CCNS(=O)(=O)c1ccc(NC(=O)C(C)Oc2ccc([N+](=O)[O-])cc2)cc1 (configuration not stated),100% (active),14%,-3%,101% (active),inactive,inactive,inactive,inactive
O=C(O)c1cc(C(F)(F)F)co1,19%,-4%,1%,96% (active),inactive,inactive,inactive,inactive
COCCOc1ccc(Nc2nccc(-c3c(-c4cccc(NC(=O)c5c(F)cccc5F)c4)nn4ccccc34)n2)cc1F,60% (active),62% (active),1%,90% (active),inactive,inactive,inactive,inactive
Cc1cn(CC(=O)Nc2cccc(-c3cccc(-c4nc5c(C)cccc5[nH]4)c3)c2)c(=O)[nH]c1=O,100% (active),2%,5%,100% (active),inactive,inactive,inactive,inactive
CN(C(=O)/C=C/c1c(Cl)cccc1Cl)C1CCN(CCCCCNC(=O)/C=C/c2ccc(Cl)c(Cl)c2)CC1,62% (active),78% (active),4%,92% (active),inactive,inactive,inactive,inactive
COc1cc(OC)nc(-c2cccc(NC(=O)c3ccc4c(=O)n(CCN5CCCCC5)cnc4c3)c2)n1,86% (active),11%,-1%,100% (active),inactive,inactive,inactive,inactive
CCOc1cc(CC)ccc1C1CCN(CCCCNC(=O)c2ccc(NC(=O)c3ccc(Cl)cc3)cc2)CC1,58% (active),11%,5%,101% (active),inactive,inactive,inactive,inactive

SMILES,growth inhibition [1],inhibition [2],inhibition [3],growth inhibition [4],outcome [5],outcome [6],outcome [7],outcome [8]
CCCCc1ccccc1NS(=O)(=O)c1ccc(OC)c(N2CCNCC2)c1,2%,6%,0%,91% (active),inactive,inactive,inactive,inactive
Cc1cc(N)c2cc(NC(=O)c3ccc4ccccc4c3)ccc2n1,99% (active),33%,1%,101% (active),inactive,inactive,inactive,inactive
CCOC(=O)C1=C(C)N=c2sc(=Cc3cc(Cl)ccc3O)c(=O)n2C1c1cc(OC)c(OC)cc1Br (configuration not stated),76% (active),6%,-2%,97% (active),inactive,inactive,inactive,inactive
Cc1c(Cc2ccccc2Br)cnc2nc(N)nc(N)c12,97% (active),67% (active),0%,88% (active),inactive,inactive,inactive,inactive
COc1ccc(CN(C)Cc2cc(C(C)C)c(C)cc2O)cc1F,98% (active),1%,-4%,98% (active),inactive,inactive,inactive,inactive
CC(=O)N1N=C(c2cccs2)Sc2c1nc(-c1ccc(Cl)cc1)n2C(C)=O,93% (active),3%,0%,99% (active),inactive,inactive,inactive,inactive
CN(C)CC(=O)Nc1ccc(Nc2nccc(NCC(O)c3ccccc3)n2)cc1 (configuration not stated),2%,-2%,-4%,95% (active),inactive,inactive,inactive,inactive
Cn1c(Cc2ccccc2)nnc1Sc1ccc(C#N)c([N+](=O)[O-])c1,29%,-5%,-5%,93% (active),inactive,inactive,inactive,inactive
CCCc1cc(C(C)=O)ccc1OCCCON1C(N)=NC(N)=NC1(C)C,96% (active),61% (active),4%,96% (active),inactive,inactive,inactive,inactive
O=C(N[C@@H](CC1CCCCC1)C(=O)NC1CCCCCC1)c1ccc(O)c(-c2ccc(Cl)c(Cl)c2)c1,100% (active),-3%,-2%,99% (active),inactive,inactive,inactive,inactive
CCc1ccc(CN(CCCOc2cccc(CC(=O)NCc3cnc[nH]3)c2)Cc2ccc(-n3ccnc3)cc2)cc1,28%,1%,-2%,99% (active),inactive,inactive,inactive,inactive
COc1ccccc1NS(=O)(=O)c1cc(C(=O)Nc2ccc(N3CCOCC3)c(S(=O)(=O)Nc3ccccc3Cl)c2)ccc1Cl,25%,-3%,-2%,97% (active),inactive,inactive,inactive,inactive
Cc1cc(N2CCC(N(C)C)C2)nc(Nc2ccc(Cl)cc2)n1 (configuration not stated),17%,11%,2%,99% (active),inactive,inactive,inactive,inactive
CN1CCN(Cc2cccc(-c3ccc4c(Nc5ccc(F)cc5Cl)ccnc4c3)c2)CC1,100% (active),20%,-1%,101% (active),inactive,inactive,inactive,inactive
CCN(CC)CCc1ccc2c(=O)cc(CCc3cccc(F)c3F)n(CC(=O)N(C)Cc3ccc(-c4ccc(C(F)(F)F)cc4)cc3)c2c1,45%,98% (active),1%,97% (active),inactive,inactive,inactive,inactive
C=CCc1cc(OC)ccc1OCCCOc1c(C)nc(N)nc1N,97% (active),67% (active),-2%,92% (active),inactive,inactive,inactive,inactive
O=C(N[C@H]1CCN(Cc2ccc(OC3CCN(Cc4ccccc4)CC3)cc2)C1)c1ccc(Cl)c(Cl)c1,6%,37%,1%,90% (active),inactive,inactive,inactive,inactive
CCCc1ccc(N2C(N)=NC(N)=NC2(C)C)cc1,-2%,59% (active),6%,94% (active),inactive,inactive,inactive,inactive
C=CCc1cc(Cc2cnc(N)nc2N)cc(CCC)c1OC,1%,3%,0%,83% (active),inactive,inactive,inactive,inactive
